# Source: PubChem BioAssay (NCI)
# About 83,000 compounds went through this panel and 20% of them were active in at least one assay; those are over-represented in the sample as a whole.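 Percent growth is the endpoint: 0 to 100 indicates growth inhibition (40 means 60% inhibition), 0 means no net growth, and negative values indicate cell death.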 Values without a mark were called inactive. Activity calls are given as the source filed them. The calls were made as follows: active = growth percent below 10; inactive = the rest.
# How the values were obtained:
# Assay in all cases: NCI-60 one-dose screen, 48 h (100 = growth as untreated, 0 = no growth, -100 = all killed)
# Conditions in all cases: 10 µM unless noted
# SR leukemia = tested on: SR leukemia
# RPMI-8226 leukemia = tested on: RPMI-8226 leukemia
# OVCAR-8 ovarian = tested on: OVCAR-8 ovarian
# OVCAR-5 ovarian = tested on: OVCAR-5 ovarian
# OVCAR-4 ovarian = tested on: OVCAR-4 ovarian
# SK-OV-3 ovarian = tested on: SK-OV-3 ovarian
# IGROV1 ovarian = tested on: IGROV1 ovarian
# OVCAR-3 ovarian = tested on: OVCAR-3 ovarian
# HS 578T breast = tested on: HS 578T breast
# NCI/ADR-RES ovarian = tested on: NCI/ADR-RES ovarian
# T-47D breast = tested on: T-47D breast
# BT-549 breast = tested on: BT-549 breast
# MDA-MB-435 melanoma = tested on: MDA-MB-435 melanoma
# SW-620 colon = tested on: SW-620 colon
# MCF7 breast = tested on: MCF7 breast
# HCT-116 colon = tested on: HCT-116 colon
# HCC-2998 colon = tested on: HCC-2998 colon
# KM12 colon = tested on: KM12 colon
SMILES,growth (SR leukemia),growth (RPMI-8226 leukemia),growth (OVCAR-8 ovarian),growth (OVCAR-5 ovarian),growth (OVCAR-4 ovarian),growth (SK-OV-3 ovarian),growth (IGROV1 ovarian),growth (OVCAR-3 ovarian),growth (HS 578T breast),growth (NCI/ADR-RES ovarian),growth (T-47D breast),growth (BT-549 breast),growth (MDA-MB-435 melanoma),growth (SW-620 colon),growth (MCF7 breast),growth (HCT-116 colon),growth (HCC-2998 colon),growth (KM12 colon)
CNCc1cccc2c1OCCOCCOCCNS(=O)(=O)c1ccc(cc1)-c1cnc(N)c(n1)C(=O)N2,3.81% (active),65.6%,28%,56.3%,50.4%,27.9%,24.8%,2.52% (active),48.7%,108%,70.4%,28.3%,35.1%,15.5%,11.8%,7.19% (active),21.7%,20.2%
Cc1ccc(C)c2c(C)c(C(=O)Nc3cccc(-n4cccn4)c3)oc12,56.7% [50 µM],43.8% [50 µM],42.4% [50 µM],93.6% [50 µM],50.4% [50 µM],111% [50 µM],76.3% [50 µM],82% [50 µM],81.1% [50 µM],54.3% [50 µM],7.95% [50 µM] (active),61.5% [50 µM],69.9% [50 µM],70.2% [50 µM],13.2% [50 µM],50.7% [50 µM],81.2% [50 µM],56.3% [50 µM]
Cc1ccc(C2CC(c3nc(-c4ccc(Cl)cc4)oc3C)=NN2C(=O)c2ccncc2)cc1 (stereo unspecified),92.9%,83.2%,90.4%,107%,82.5%,92.3%,70.7%,90.7%,83.1%,88.1%,77.7%,96%,88.7%,93.4%,84.1%,94.8%,97.6%,88.3%
COC(=O)/C=C1/SC(=Nc2ccc([N+](=O)[O-])cc2)N(CCc2c[nH]c3ccc(O)cc23)C1=O,-22.5% (active),8.49% (active),38.4%,86.4%,45.1%,61.3%,42.6%,50.9%,47.5%,43.9%,53.9%,25.7%,43.1%,85.5%,30.6%,14.6%,20.9%,41.7%
C/C(=N\O)c1ccc(NC(=O)CSc2nnc(-c3cc(-c4ccc(S(C)(=O)=O)cc4)nc4ccccc34)n2-c2ccccc2)cc1,62.4%,48.2%,82.6%,97.3%,98.7%,115%,80.9%,102%,73.4%,96.8%,63%,88.2%,93.5%,97.4%,85.6%,83.7%,105%,81.9%
C=CN(C(=O)N1CCN(c2cc3c(cc2F)c(=O)c(C(=O)O)cn3C2CC2)CC1)c1nc(-c2ccc(OC)cc2)cs1,20.4%,-6.11% (active),14.3%,33.8%,35.3%,17.6%,39.6%,13.7%,20.3%,37.6%,44.1%,14.8%,19.7%,22.2%,8.52% (active),11.4%,34.3%,21.4%
C=C1C(=O)O[C@H]2[C@H]1CC/C(Cn1cc(CCC)nn1)=C\CC[C@@]1(C)O[C@@H]21,0.0381% (active),26.9%,23.7%,68.2%,40.3%,111%,41%,1.06% (active),69.1%,73.1%,-40.1% (active),40.4%,36.2%,-0.143% (active),11.1%,-55.7% (active),73.6%,81.1%
Cc1nc2cc(O)c(O)cc2cc1Oc1ccc(NC(=O)Nc2ccc(Cl)c(Cl)c2)cc1,8.95% (active),75.7%,47.7%,122%,67.7%,44.9%,67.1%,67.9%,105%,59%,62.2%,82.2%,54.2%,49.3%,76.2%,44.6%,93.4%,74.6%
COc1ccc(-c2nn(-c3ccccc3)cc2/C=C/C(=O)NNC(=O)Nc2ccc(C)cc2)cc1,64%,93.3%,98.1%,103%,101%,92.8%,93%,107%,99.7%,92.8%,92.3%,114%,99.9%,95.1%,91.9%,77.7%,96.7%,101%
NNCCc1ccc(NC(=O)CCCc2ccc(C(=O)Nc3ccccc3N)cc2)cc1,55.2%,41.8%,45.6%,74%,70.1%,79.3%,86.8%,75%,77.8%,85%,28.7%,71%,71.1%,57.5%,57.8%,41.6%,92.4%,81.5%
COc1ccc(-c2cc(-c3ccccc3)nc(N3CCN(CCNc4ccnc5cc(Cl)ccc45)CC3)n2)cc1,7.06% (active),-28.2% (active),-81% (active),48.2%,-27.6% (active),112%,-74% (active),7.81% (active),66.4%,-63.2% (active),-48% (active),72.8%,-72.1% (active),-75.4% (active),-84.8% (active),-73.8% (active),-81.5% (active),-26.9% (active)
COc1cc2c(cc1OCCCCN1CCN(C(=S)SCCC(C#N)(c3ccccc3)c3ccccc3)CC1)N=C[C@@H]1CCCN1C2=O,-44.1% (active),-18% (active),15.9%,-17.1% (active),-11.8% (active),-7.37% (active),-76.6% (active),-85.9% (active),-11.7% (active),13.9%,-13.3% (active),-91.8% (active),-17% (active),-95.6% (active),-93.4% (active),-62.1% (active),-72.3% (active),-60.9% (active)
NS(=O)(=O)c1ccc(NC(=O)/C(=C\c2ccc(Cl)cc2Cl)NC(=O)c2ccccc2)cc1,96.6%,92.2%,101%,108%,97.7%,96.3%,74.9%,113%,89.6%,98.2%,87.5%,89.1%,97.7%,104%,90.1%,97.3%,103%,102%
COc1cc2nc3sc(C(=O)Nc4ccc(C(=O)OC(C)C)cc4)c(C(=O)Nc4ccc(Cl)cc4C)n3c(=O)c2cc1OC,19.5%,52.7%,35.4%,70%,69.5%,91.4%,17%,77.2%,58.9%,62.3%,46.5%,96.7%,76.5%,38.7%,52.2%,76.3%,20.5%,52.3%
COc1ccc(/C=C/C(=O)c2ccc(NC(=O)CSc3nc4c([nH]3)c(=O)n(C)c(=O)n4C)cc2)cc1OC,36.6%,85.9%,89.7%,83.9%,72.6%,102%,71.3%,70%,81.3%,96.1%,76.9%,59%,88.5%,96.2%,40.7%,59.3%,75.9%,72.3%
Cc1ccc(/C=C/C(=O)Nc2ncc(Cc3ccc(F)cc3)s2)o1,18.9%,54.2%,77.6%,64.1%,85.4%,64.6%,54.1%,36.9%,49.2%,55.7%,58.5%,68.9%,-25.9% (active),24.6%,14%,33.5%,48.8%,21%
O=[N+]([O-])c1cc(NS(=O)(=O)c2ccccc2)ccc1NS(=O)(=O)c1ccccc1,128%,109%,93%,106%,106%,102%,119%,111%,98.5%,105%,104%,74.9%,123%,84.4%,112%,87.1%,99.3%,103%
